# From PubChem BioAssay (EPA / NIEHS)
# Several values for one entry are separate records, joined by “and”; a condition that tells them apart may be missing. Equal entries are not always repeated. A structure can be active in one record and inactive in another. Activity calls are given as the source filed them. How the source made its calls: active means hit-call score of the fitted dose curve at least 0.9, where 1 is the maximum; inactive means score below 0.9.
# Columns and labels:
# Conditions in all cases: mRNA level, 48 h; actives raise or lower the signal
# [1] = read-out: Bcl-2 (BAD) gene, BAD (gene 572); experiment: LTEA_HepaRG_BAD: Life Technologies and Expression Analysis (LTEA) Assay for Bcl-2 (BAD) gene using HepaRG (AID 2283469)
# In short: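 Differentiated HepaRG cells were exposed in duplicate in 0.5% DMSO for 48 h to eight-point half-log concentrations up to 100 uM. BAD mRNA was measured by Fluidigm TaqMan qRT-PCR, normalized to ACTB, GAPDH and POLR2A, and fitted bidirectionally against DMSO.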
# [2] = read-out: Bcl-2 (BAX) gene, BAX (gene 581); experiment: LTEA_HepaRG_BAX: Life Technologies and Expression Analysis (LTEA) Assay for Bcl-2 (BAX) gene using HepaRG (AID 2283470)
# Method: (§1) LTEA_HepaRG is a cell based, multiplexed-readout assay that uses HepaRG, a human liver cell line, with measurements taken at 48 hours after chemical dosing on a 96-well plate.LTEA_HepaRG_BAX is one of 102 assay component(s) measured in the LTEA HepaRG cell culture assay. It is a marker of Cell proliferation, survival, death.Data from the assay component LTEA_HepaRG_BAX was analyzed into 1 endpoint. This assay endpoint, LTEA_HepaRG_BAX, was analyzed with bidirectional fitting relative to DMSO as the negative control and baseline of activity. Using a type of inducible reporter, measures of mRNA induction for gain or loss-of-signal activity can be used to understand regulation of transcription factor activity. To generalize the intended target to other relatable targets, this assay endpoint is annotated to the cell cycle intended target family, where the subfamily is Cell proliferation, survival, death.
# (§2) A total of 1060 chemcials from the ToxCast library were tested in eight-point concentration-response experiments. Cell culture and cytotoxicity assays were conducted at Thermo Fisher Scientific's Custom Services facility (Madison, WI). A single lot of human HepaRG cells (Thermo Fisher Scientific, Frederick, MD) was used for the cell culture experiments. 96-well format collagen type I coated plates of human HepaRG cells were prepared using established methods. Briefly, cryopreserved HepaRG cells were thawed, plated at a density of approximately 100,000 cells/well in HepaRG Thaw, Plate, and General Purpose media (HPRG770, Thermo Fisher Scientific), and incubated for 48 hours. 0.5% DMSO was selected as vehicle control to balance the requisite need of DMSO in HepaRG cultures to maintain differentiation (for example, baseline metabolism, proportions of hepatocytes vs. cholangiocytes), while enabling further hepatic receptor pathway activation (for example, PXR and CAR) in response to chemical exposure. 48 hours after plating, the culture medium was replaced with HepaRG Serum-Free Incudtion Media. Cells were exposed to each test chemical in duplicate and maintained in CO2 incubators for another 48 hours. Chemical plates were thawed to room temperature and 200x concentrations of treatment groups were prepared. 8-point conentration-reponse curves were made with the highest exposure at 100 uM, followed by half-log dilutions, all in 0.5% DMSO. Each test plate contained variouse controls, induction positive controls (1mM phenobarbital), cytotoxicity positive controls ([…] aflatoxin B1), vehicle controls (0.5% DMSO), and total lysis controls (0.5% DMSO). Cell morphology images were taken using an Essen IncuCyte FLR automated microscope, with six 96-well plates imaged in about 24 minutes. Images were captured and exported and JPEG files. Spent culture media was transfered to black-well plates for the LDH assay, and remaining media was sorted at -80 C for later use. Cells were treated with RLT buffer and frozen until shipped for gene expression analysis. Total RNA was isolated from the cell suspension in 75 uL of Buffer RLT (Qiagen, Germantown, MD 20874) by Quintiles/Expression Analysis (Durham, NC) using a custom isolation procedure. Total RNA from each plate well was transferred to a preamplification plate. Fluidigm's 96.96 Dynamic ArrayTM (Fluidigm, Amsterdam, the Netherlands) technology was used for gene expression analyses by quantitative reverse transcription polymerase chain reaction (qRT-PCR, performed by Quintiles/Expression Analysis, Durham, NC)89. Standard TaqManTM Assays (Applied Biosystems/ThermoFisher Scientific, Foster City, CA) were used to assess the expression of 93 genes selected based on their selectivity and sensitivity to important hepatic receptors known to be modulated by environmental chemicals; importance in human hepatocyte functionality; and hepatotoxicity. […]
# [3] = read-out: adenosine kinase (ADK) gene, ADK (gene 132); experiment: LTEA_HepaRG_ADK: Life Technologies and Expression Analysis (LTEA) Assay for adenosine kinase (ADK) gene using HepaRG (AID 2283471)
# Method: as §1, with “plate.LTEA_HepaRG_ADK” for “plate.LTEA_HepaRG_BAX”, “Steatosis.Data” for “Cell proliferation, survival, death.Data”, “LTEA_HepaRG_ADK” for “LTEA_HepaRG_BAX”, “LTEA_HepaRG_ADK,” for “LTEA_HepaRG_BAX,”, “kinase” for “cell cycle”, “steatosis.” for “Cell proliferation, survival, death.”
# as §2
# [4] = read-out: Alpha-fetoprotein (AFP) gene, AFP (gene 174); experiment: LTEA_HepaRG_AFP: Life Technologies and Expression Analysis (LTEA) Assay for Alpha-fetoprotein (AFP) gene using HepaRG (AID 2283472)
# In short: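 HepaRG, single lot; 48 h post-plating -> serum-free induction medium; cpd 8-pt, 100 uM top, half-log, 0.5% DMSO, duplicate, 48 h. RNA -> qRT-PCR AFP, norm ACTB/GAPDH/POLR2A. Bidirectional fit vs DMSO.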
# BCL2L11 (gene 10018) = experiment: LTEA_HepaRG_BCL2L11: Life Technologies and Expression Analysis (LTEA) Assay for Bcl-2 (BCL2L11) gene using HepaRG (AID 2283473)
# In short: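 BCL2L11 transcript levels are measured by Fluidigm qRT-PCR, normalized to three housekeeping genes. HepaRG cultures were plated 48 h, then treated 48 h with test chemical (top 100 uM, half-log, 0.5% DMSO vehicle); curves were fitted bidirectionally against DMSO.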
# [5] = read-out: Apolipoprotein A-V (APOA5) gene, APOA5 (gene 116519); experiment: LTEA_HepaRG_APOA5: Life Technologies and Expression Analysis (LTEA) Assay for Apolipoprotein A-V (APOA5) gene using HepaRG (AID 2283474)
# Method: as §1, with “plate.LTEA_HepaRG_APOA5” for “plate.LTEA_HepaRG_BAX”, “Steatosis.Data” for “Cell proliferation, survival, death.Data”, “LTEA_HepaRG_APOA5” for “LTEA_HepaRG_BAX”, “LTEA_HepaRG_APOA5,” for “LTEA_HepaRG_BAX,”, “apolipoprotein” for “cell cycle”, “Steatosis.” for “Cell proliferation, survival, death.”
# as §2
# [6] = read-out: Apoptosis regulator Bcl-2 (Homo sapiens) (UniProt P10415); experiment: LTEA_HepaRG_BCL2: Life Technologies and Expression Analysis (LTEA) Assay for Bcl-2 gene using HepaRG (AID 2283475);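 further: BCL2 transcript by TaqMan qRT-PCR normalised to ACTB GAPDH and POLR2A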
# Method: as §1, with “plate.LTEA_HepaRG_BCL2” for “plate.LTEA_HepaRG_BAX”, “LTEA_HepaRG_BCL2” for “LTEA_HepaRG_BAX”, “LTEA_HepaRG_BCL2,” for “LTEA_HepaRG_BAX,”
# as §2
# [7] = read-out: Bcl-2 (BID) gene, BID (gene 637); experiment: LTEA_HepaRG_BID: Life Technologies and Expression Analysis (LTEA) Assay for Bcl-2 (BID) gene using HepaRG (AID 2283476)
# In short: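 Transcript levels of BID, measured by qRT-PCR and normalized to three housekeeping genes, were fitted bidirectionally against DMSO controls. Cells were HepaRG, dosed 48 h at up to 100 uM.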
# Caspase-3 (Homo sapiens) = Caspase-3 (Homo sapiens) (UniProt P42574); experiment: LTEA_HepaRG_CASP3: Life Technologies and Expression Analysis (LTEA) Assay for cysteine-aspartic acid protease (CASP3) using HepaRG (AID 2283477)
# In short: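 Expression of CASP3 was quantified by TaqMan qRT-PCR against three housekeeping genes (ACTB, GAPDH, POLR2A), bidirectionally versus 0.5% DMSO. HepaRG cultures received compounds in duplicate, top 100 uM with half-log steps, for 48 h in serum-free induction medium.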
# [8] = read-out: Cytochrome P450 (CYP24A1), CYP24A1 (gene 1591); experiment: LTEA_HepaRG_CYP24A1: Life Technologies and Expression Analysis (LTEA) Assay for Cytochrome P450 (CYP24A1) using HepaRG (AID 2283478)
# In short: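 mRNA of CYP24A1 quantified by TaqMan qRT-PCR (ACTB/GAPDH/POLR2A normalization) after 48 h chemical exposure of HepaRG cells, top concentration 100 uM, half-log steps, 0.5% DMSO vehicle, duplicates. Curves fitted bidirectionally against DMSO baseline.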
# Apoptosis regulator Bcl-2 (Homo sapiens), sequence (P10415 whole entry, looked up): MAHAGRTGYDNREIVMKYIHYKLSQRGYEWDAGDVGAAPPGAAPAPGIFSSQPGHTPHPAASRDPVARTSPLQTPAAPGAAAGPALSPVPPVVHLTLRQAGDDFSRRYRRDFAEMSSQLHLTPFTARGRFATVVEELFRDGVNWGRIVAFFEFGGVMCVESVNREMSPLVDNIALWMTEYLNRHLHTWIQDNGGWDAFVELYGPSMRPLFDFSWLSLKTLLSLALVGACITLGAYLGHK
# Caspase-3 (Homo sapiens), sequence (P42574 whole entry, looked up): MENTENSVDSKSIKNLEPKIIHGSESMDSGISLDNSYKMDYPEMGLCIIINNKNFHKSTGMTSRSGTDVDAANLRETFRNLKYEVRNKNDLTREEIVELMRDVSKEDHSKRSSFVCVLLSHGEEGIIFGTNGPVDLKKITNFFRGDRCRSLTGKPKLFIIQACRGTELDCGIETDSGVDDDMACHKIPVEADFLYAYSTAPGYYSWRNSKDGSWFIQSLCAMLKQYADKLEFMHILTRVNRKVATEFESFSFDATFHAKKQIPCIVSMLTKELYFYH
Structure (SMILES),outcome [1],outcome [2],outcome [3],outcome [4],outcome (BCL2L11 (gene 10018)),outcome [5],outcome [6],outcome [7],outcome (Caspase-3 (Homo sapiens)),outcome [8],AC50 [3],AC50 [4],AC50 (BCL2L11 (gene 10018)),AC50 [7],AC50 (Caspase-3 (Homo sapiens)),AC50 [5]
C=C(C)C(N)=O,inactive,inactive,inactive,inactive,inactive,inactive,inactive,inactive,inactive,inactive,–,–,–,–,–,–
O=C(c1ccc(OCCN2CCCCC2)cc1)c1c(-c2ccc(O)cc2)sc2cc(O)ccc12,inactive,inactive,–,inactive,inactive,inactive,inactive,inactive,inactive,inactive,67.7 µM (active),–,–,–,–,–
COC(=O)c1ccc(C(=O)OC)cc1,inactive,inactive,inactive,inactive,inactive,inactive,inactive,inactive,inactive,inactive,–,–,–,–,–,–
CCCCOCCOCCO,inactive,inactive,inactive,inactive,inactive,inactive,inactive,inactive,inactive,inactive,–,–,–,–,–,–
CC/C(=C(\c1ccccc1)c1ccc(OCCN(C)C)cc1)c1ccccc1,inactive,inactive,inactive,–,inactive,inactive,inactive,inactive,inactive,inactive,71.2 µM (active),22.4 µM (active) and 27 µM (active),74.6 µM (active),92.5 µM (active),66.4 µM (active),–
C[C@]12CC[C@@H]3c4ccc(O)cc4CC[C@H]3[C@@H]1CC[C@@H]2O,inactive,inactive,inactive,–,inactive,–,inactive,inactive,inactive,inactive,–,50 µM (active),–,–,–,68 µM (active)
C#C[C@]1(O)CC[C@H]2[C@@H]3CCc4cc(O)ccc4[C@H]3CC[C@@]21C,inactive,inactive,inactive,inactive,–,inactive,inactive,inactive,inactive,inactive,–,–,–,–,–,–
